Measurements reported in PubChem BioAssay (NCI).
This is part of a sample that, as a whole, favours compounds with a hit. Of some 79,000 tested, about 15% had one in any assay. Values without a mark were called inactive. Active and inactive are the calls of the source. Rule as the data show it: active = growth inhibition above about 70%; inactive = the rest.

How the values were obtained:
[1] = NCI Yeast Anticancer Drug Screen. Data for the rad50 strain (AID 155);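 also: 0% = growth of vehicle-only cultures of the same strain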; details: S. cerevisiae rad50 strain growth inhibition, stronger effect = higher value
In short: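 Vehicle-treated cultures provide the reference for the growth inhibition reported for compound-exposed, repair-deficient yeast.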

[2] = NCI Yeast Anticancer Drug Screen. Data for the mec2-1 strain (AID 157); details: S. cerevisiae mec2-1 strain, stronger effect = higher value
In short: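 Mutant yeast (mec2-1) grown with compound; growth inhibition relative to vehicle control reported.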

[3] = NCI Yeast Anticancer Drug Screen. Data for the sgs1 mgt1 strain (AID 161);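 also: 0% = growth of cultures given vehicle only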; details: S. cerevisiae sgs1 mgt1 strain, stronger effect = higher value
In short: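 Yeast cells carrying a defined DNA-repair defect were exposed to test compounds. Growth inhibition was measured relative to vehicle-treated controls.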

[4] = NCI Yeast Anticancer Drug Screen. Data for the cln2 rad14 strain (AID 165);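 also: 0% = growth equal to vehicle treated cultures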; details: S. cerevisiae cln2 rad14 strain, stronger effect = higher value
In short: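 Readout is yeast growth inhibition versus vehicle-treated controls, using a strain with cln2 and rad14 alterations exposed to compound.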

[5] = NCI Yeast Anticancer Drug Screen. Data for the bub3 strain (AID 167); details: S. cerevisiae bub3 mutant strain, stronger effect = higher value
In short: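 Mutant yeast screening strain plus compound; vehicle-treated cultures serve as the 0% inhibition reference.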

[6] = NCI Yeast Anticancer Drug Screen. Data for the mlh1 rad18 strain (AID 175); details: S. cerevisiae mlh1 rad18 strain growth inhibition, stronger effect = higher value
In short: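 Genetically defined yeast (DNA repair-deficient) exposed to compounds; growth inhibition determined relative to vehicle.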

[7] = at 5.0 µM (retest, dose inferred, filed as 0.5)
[8] = at 50.0 µM (retest, dose inferred, filed as 5.0)

Row | Structure (SMILES) | growth inhibition [1, 7] | growth inhibition [1, 8] | growth inhibition ([1]; at 50.0 µM) | growth inhibition [2, 7] | growth inhibition [2, 8] | growth inhibition ([2]; at 50.0 µM) | growth inhibition [3, 7] | growth inhibition [3, 8] | growth inhibition ([3]; at 50.0 µM) | growth inhibition [4, 7] | growth inhibition [4, 8] | growth inhibition ([4]; at 50.0 µM) | growth inhibition [5, 7] | growth inhibition [5, 8] | growth inhibition ([5]; at 50.0 µM) | growth inhibition [6, 7] | growth inhibition [6, 8] | growth inhibition ([6]; at 50.0 µM)
1 | CNC(=O)OC(C)CN1c2ccccc2Sc2ccccc21 (stereo not given) | -10% | 97% (active) | 90.2% (active) | -21% | 98% (active) | 92.2% (active) | 5% | 96% (active) | 93.1% (active) | -1% | 93% (active) | 90.3% (active) | 1% | 98% (active) | 91.7% (active) | -11% | 98% (active) | 91.4% (active)
2 | COc1cc(C(c2cc3c(cc2O)OCO3)N2CCOCC2)cc(OC)c1OC (stereo not given) | 0% | 23% | 35.5% | -23% | 13% | 67.7% | -3% | 28% | 17% | 4% | 8% | 20.6% | 2% | 11% | 7.1% | -4% | 21% | 19%
3 | Oc1c(Br)cc(Cl)cc1C(c1cc(Cl)cc(Br)c1O)C(Cl)(Cl)Cl | 0% | 98% (active) | 96% (active) | 2% | 99% (active) | 98.2% (active) | 3% | 99% (active) | 97.8% (active) | -5% | 98% (active) | 97.2% (active) | -1% | 98% (active) | 97.1% (active) | 5% | 98% (active) | 90.8% (active)
4 | O=NN(CCCl)C(=O)Oc1cc(Cl)c(Cl)cc1Cl | 71% (active) | 98% (active) | 87.8% (active) | 79% (active) | 100% (active) | 92.7% (active) | 84% (active) | 100% (active) | 92.7% (active) | 37% | 99% (active) | 90.5% (active) | 48% | 100% (active) | 92% (active) | 96% (active) | 99% (active) | 91% (active)
5 | S=C(N/N=C1\C=Cc2ccccc2C1)N/N=C1\C=Cc2ccccc2C1 | 0% | 17% | 55.5% | -4% | 59% | 41.4% | -7% | 45% | 41.7% | 2% | 4% | 36.1% | -3% | 36% | 62.4% | 18% | 56% | 71% (active)
6 | O=C(CNC(=O)OCc1ccccc1)Oc1ccc([N+](=O)[O-])cc1 | -9% | -1% | 22.1% | -1% | 38% | 58.4% | 3% | 7% | 48.6% | -42% | -56% | -60.2% | -5% | 0% | 64.2% | 12% | 36% | 73.7% (active)
7 | CC(=O)N1CCC(Cc2ccccc2)CC1 | -105% | 95% (active) | 2.3% | -46% | 80% (active) | 18.3% | -49% | 92% (active) | 11.2% | -55% | 70% (active) | 56.9% | -51% | 89% (active) | 22.4% | -103% | 91% (active) | 25%
8 | CCC(=O)OCN1C(=O)C=CC1=O | 11% | 99% (active) | 99% (active) | 3% | 100% (active) | 99.3% (active) | -4% | 100% (active) | 99.2% (active) | 14% | 99% (active) | 98.9% (active) | 10% | 100% (active) | 99.3% (active) | 20% | 99% (active) | 99% (active)
9 | CSc1nc(=S)c2[nH]c(C)nc2[nH]1 | 0% | 4% | 93.3% (active) | -2% | -3% | 99.6% (active) | 0% | 1% | 99.2% (active) | -3% | 6% | 98.5% (active) | -1% | -6% | 99.6% (active) | 1% | 3% | 97.5% (active)
10 | Nc1ccc2c(SCCSc3c4ccccc4nc4cc(N)ccc34)c3ccccc3nc2c1 | 25% | 81% (active) | 56% | 20% | 62% | 33% | 28% | 76% (active) | 52.6% | 6% | 28% | -8.65% | 1% | -14% | -6.05% | 23% | 46% | 29.9%
